# Laboratory results taken from PubChem BioAssay (Tox21).
# Results filed as inconclusive are left out. Entries that show only a call come without a potency. Calls of active or inactive are those of the source. Unless noted, calls follow the shape of the full dose curve.
# Key:
# [1] = qHTS assay to identify small molecule antagonists of the sonic hedgehog signaling (Shh) pathway (AID 1259369); also: nearly all actives have a fitted effect of over 45% in size; also: potency is read from the fitted curve at half-maximal effect
# How it was run: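 Screening used 3T3Gli1-Luc cells at 2,000 per well, compounds delivered in DMSO, and conditioned medium as agonist stimulus; plates incubated 24hr at 37 C and 5% CO2 before a 30min luciferase step.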
# [2] = qHTS assay to identify small molecule antagonists of the estrogen receptor beta (ER-beta) signaling pathway - cell viability counter screen (AID 1259382; active = well fitted curve in the direction sought with a large enough effect in the repeat runs; an effect the other way counts as inactive or inconclusive; also: nearly all actives have a fitted effect of over 55% in size; also: potency is read from the fitted curve at half-maximal effect)
# How it was run: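 Tox21 10K library tested in qHTS format on ER-beta-bla HEK293T cells stimulated with 1nM E2; 16 hr treatment at 37C. Same-well CellTiter-Glo luminescence served as the cell viability measure.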
# [3] = target: Estrogen receptor (Homo sapiens) (UniProt P03372); assay: qHTS assay to identify small molecule agonists of the estrogen receptor alpha (ER-alpha) signaling pathway in the presence of an antagonist (AID 1259383); also: top concentration of the series differs between compounds; nearly all actives have a fitted effect of over 15% in size
# Estrogen receptor (Homo sapiens), sequence (P03372 whole entry, looked up): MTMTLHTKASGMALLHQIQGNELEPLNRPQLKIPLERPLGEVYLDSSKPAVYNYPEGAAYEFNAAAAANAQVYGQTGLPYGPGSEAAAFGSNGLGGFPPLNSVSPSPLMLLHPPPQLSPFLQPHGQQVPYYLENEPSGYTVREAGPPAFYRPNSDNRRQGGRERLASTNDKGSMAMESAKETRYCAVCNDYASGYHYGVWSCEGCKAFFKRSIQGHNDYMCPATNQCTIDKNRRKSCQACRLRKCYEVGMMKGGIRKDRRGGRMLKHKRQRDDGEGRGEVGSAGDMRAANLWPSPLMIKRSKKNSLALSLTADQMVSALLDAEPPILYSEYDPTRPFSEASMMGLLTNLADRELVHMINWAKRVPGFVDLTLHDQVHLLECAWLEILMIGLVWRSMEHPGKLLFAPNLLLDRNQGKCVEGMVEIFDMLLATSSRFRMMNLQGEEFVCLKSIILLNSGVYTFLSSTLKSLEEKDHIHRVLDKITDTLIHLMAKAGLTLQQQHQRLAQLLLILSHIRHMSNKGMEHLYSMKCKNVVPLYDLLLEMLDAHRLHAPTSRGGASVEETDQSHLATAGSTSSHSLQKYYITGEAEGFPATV
# How it was run: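 In VM7Luc4E2 cells, 4,000 per well, compounds at 15 concentrations were co-incubated 22hr at 37C with 10.0nM final ICI-182,780. Luminescence from the stably transfected 4×ERE-luciferase reporter was recorded 30min after ONE-Glo addition.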
# [4] = qHTS assay to identify small molecule agonists or antagonists of the thyroid stimulating hormone receptor (TSHR) signaling pathway - wild type cell line counter screen (AID 1259384)
# How it was run: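 Counter screen in untransfected Hek293: compounds (15-point titration, triplicate) plus phosphodiesterase inhibitor Ro20-1724 added after 18 h plating; 30 min RT. Intracellular cAMP via competitive d2/cryptate immunoassay, 1 h incubation.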
# [5] = qHTS assay to identify small molecule agonists of the estrogen receptor alpha (ER-alpha) signaling pathway in the presence of an antagonist - cell viability counter screen (AID 1259386; active = well fitted curve in the direction sought with a large enough effect in the repeat runs; an effect the other way counts as inactive or inconclusive;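 also: series mostly up to about 92 µM; cells exposed to compounds for 22 h at 37 °C before the viability read; nearly all actives have a fitted effect of over 30% in size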)
# How it was run: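 Fluorescent CellTiter-Fluor viability signal from VM7Luc4E2 cells, with the reagent added during the final hour of a 22hr compound exposure at 37C in the presence of 10.0nM ICI-182,780.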
# [6] = target: Progesterone receptor (Homo sapiens) (UniProt P06401); assay: qHTS assay to identify small molecule agonists of the progesterone receptor (PR) signaling pathway (AID 1346784); also: nearly all actives have a fitted effect of over 30% in size; also: potency is read from the fitted curve at half-maximal effect
# Progesterone receptor (Homo sapiens), sequence (P06401 whole entry, looked up): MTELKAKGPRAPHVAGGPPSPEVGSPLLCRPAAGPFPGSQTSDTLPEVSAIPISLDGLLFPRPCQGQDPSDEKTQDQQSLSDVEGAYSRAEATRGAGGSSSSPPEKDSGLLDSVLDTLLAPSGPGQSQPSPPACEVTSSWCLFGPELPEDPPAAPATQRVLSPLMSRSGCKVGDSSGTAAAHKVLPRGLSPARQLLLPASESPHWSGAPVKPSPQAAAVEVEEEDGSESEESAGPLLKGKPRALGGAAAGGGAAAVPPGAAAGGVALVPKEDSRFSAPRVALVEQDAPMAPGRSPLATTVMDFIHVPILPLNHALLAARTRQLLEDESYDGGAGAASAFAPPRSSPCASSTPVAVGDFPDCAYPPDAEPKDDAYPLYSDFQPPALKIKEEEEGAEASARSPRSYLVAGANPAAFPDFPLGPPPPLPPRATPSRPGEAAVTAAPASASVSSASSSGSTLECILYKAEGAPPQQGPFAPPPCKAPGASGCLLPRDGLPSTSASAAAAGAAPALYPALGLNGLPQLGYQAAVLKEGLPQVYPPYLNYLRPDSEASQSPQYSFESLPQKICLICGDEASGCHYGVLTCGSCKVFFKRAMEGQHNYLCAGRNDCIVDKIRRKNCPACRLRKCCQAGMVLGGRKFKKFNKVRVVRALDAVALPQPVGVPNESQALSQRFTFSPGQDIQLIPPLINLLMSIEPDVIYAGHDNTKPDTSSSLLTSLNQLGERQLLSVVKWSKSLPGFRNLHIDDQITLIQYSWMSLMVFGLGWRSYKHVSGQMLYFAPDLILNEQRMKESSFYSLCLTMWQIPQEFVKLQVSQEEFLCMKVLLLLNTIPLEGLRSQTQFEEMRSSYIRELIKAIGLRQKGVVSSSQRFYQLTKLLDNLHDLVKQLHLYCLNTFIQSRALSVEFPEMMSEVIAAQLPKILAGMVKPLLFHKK
# How it was run: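 The screen uses PR-UAS-bla HEK 293T cells in charcoal-stripped serum (2%). Compounds are applied for 16 hr at 37C after a 6 hr pre-incubation, and reporter activity is detected with a FRET beta-lactamase substrate after 2 hr at room temperature.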
# [7] = qHTS assay to identify small molecule antagonists of the progesterone receptor (PR) signaling pathway - cell viability counter screen (AID 1346798; active = well fitted curve in the direction sought with a large enough effect in the repeat runs; an effect the other way counts as inactive or inconclusive; also: nearly all actives have a fitted effect of over 50% in size; also: potency is read from the fitted curve at half-maximal effect)
# How it was run: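 Viability was determined by ATP-based luminescence (CellTiter-Glo) in PR-UAS-bla HEK293T cells cultured in 2% charcoal-stripped serum and incubated 16 hr with compounds under R5020 stimulation.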
# [8] = qHTS assay to identify small molecule antagonists of the TGF-beta/Smad signaling pathway - cell viability counter screen (AID 1346824; active = well fitted curve in the direction sought with a large enough effect in the repeat runs; an effect the other way counts as inactive or inconclusive; also: nearly all actives have a fitted effect of over 50% in size; also: potency is read from the fitted curve at half-maximal effect)
# How it was run: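 Cytotoxicity counter-screen run in the same wells as the beta-lactamase Smad reporter read: CellTiter-Glo luminescence after 30 min at room temperature. HEK 293T SBE-bla cells had 5 hr compound exposure at 37 C with TGF-beta1 (0.25 ng/mL stock).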
# [9] = qHTS assay to identify small molecule agonists of the TGF-beta/Smad signaling pathway - cell viability counter screen (AID 1346829; active = well fitted curve in the direction sought with a large enough effect in the repeat runs; an effect the other way counts as inactive or inconclusive; also: nearly all actives have a fitted effect of over 45% in size; also: potency is read from the fitted curve at half-maximal effect)
# How it was run: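 Tox21 qHTS format: SBE-bla HEK 293T cells treated with DMSO-dissolved compounds for 5 hr; CellTiter-Glo luminescence after 30 min at room temperature.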
# [10] = target: Thyrotropin-releasing hormone receptor (Homo sapiens) (UniProt P34981); assay: qHTS assay to identify small molecule antagonists of the thyrotropin-releasing hormone receptor (TRHR) signaling pathway (AID 1346877; active = well fitted inhibition curve with a large enough effect in the repeat runs, not every such curve was filed as active; also: potency is read from the fitted curve at half-maximal effect)
# Thyrotropin-releasing hormone receptor (Homo sapiens), sequence (P34981 whole entry, looked up): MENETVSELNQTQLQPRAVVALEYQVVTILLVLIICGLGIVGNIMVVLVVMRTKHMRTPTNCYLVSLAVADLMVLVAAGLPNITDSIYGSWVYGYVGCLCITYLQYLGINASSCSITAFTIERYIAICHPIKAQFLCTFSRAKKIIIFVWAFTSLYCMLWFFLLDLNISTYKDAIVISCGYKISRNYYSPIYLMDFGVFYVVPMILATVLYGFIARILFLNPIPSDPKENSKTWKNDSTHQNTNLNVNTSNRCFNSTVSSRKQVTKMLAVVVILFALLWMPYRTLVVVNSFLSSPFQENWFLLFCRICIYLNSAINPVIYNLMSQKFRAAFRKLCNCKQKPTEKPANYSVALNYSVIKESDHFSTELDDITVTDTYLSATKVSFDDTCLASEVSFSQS
# How it was run: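 In this cell-based calcium flux format, HEK293 cells expressing TRHR received test compound for 5 min before the agonist TRH (1 nM final). Dye loading lasted 2 h at 37 °C.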
# [11] = target: Thyrotropin-releasing hormone receptor (Homo sapiens) (UniProt P34981); assay: qHTS assay to identify small molecule agonists of the thyrotropin-releasing hormone receptor (TRHR) signaling pathway (AID 1346891); also: potency is read from the fitted curve at half-maximal effect; as to activation: series mostly up to about 58 µM
# How it was run: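 Kinetic fluorescence (3 min, 1 s intervals) reported intracellular calcium after compound transfer onto TRHR-Hek293 cells pre-loaded with dye for 2 h at 37 °C.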
# [12] = qHTS assay to identify small molecule agonists of the estrogen receptor beta (ER-beta) signaling pathway - cell viability counter screen (AID 1259380; active = well fitted curve in the direction sought with a large enough effect in the repeat runs; an effect the other way counts as inactive or inconclusive; also: nearly all actives have a fitted effect of over 30% in size; also: potency is read from the fitted curve at half-maximal effect)
# How it was run: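 Viability of ER-beta-UAS-bla HEK293T cells was determined by CellTiter-Glo luminescence following 16 hr treatment with test compounds at 37C.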
# [13] = target: Androgen receptor (Homo sapiens) (UniProt P10275); assay: qHTS assay to identify small molecule agonists of the androgen receptor (AR) signaling pathway in the presence of an antagonist (AID 1259381); also: nearly all actives have a fitted effect of over 15% in size
# Androgen receptor (Homo sapiens), sequence (P10275 whole entry, looked up): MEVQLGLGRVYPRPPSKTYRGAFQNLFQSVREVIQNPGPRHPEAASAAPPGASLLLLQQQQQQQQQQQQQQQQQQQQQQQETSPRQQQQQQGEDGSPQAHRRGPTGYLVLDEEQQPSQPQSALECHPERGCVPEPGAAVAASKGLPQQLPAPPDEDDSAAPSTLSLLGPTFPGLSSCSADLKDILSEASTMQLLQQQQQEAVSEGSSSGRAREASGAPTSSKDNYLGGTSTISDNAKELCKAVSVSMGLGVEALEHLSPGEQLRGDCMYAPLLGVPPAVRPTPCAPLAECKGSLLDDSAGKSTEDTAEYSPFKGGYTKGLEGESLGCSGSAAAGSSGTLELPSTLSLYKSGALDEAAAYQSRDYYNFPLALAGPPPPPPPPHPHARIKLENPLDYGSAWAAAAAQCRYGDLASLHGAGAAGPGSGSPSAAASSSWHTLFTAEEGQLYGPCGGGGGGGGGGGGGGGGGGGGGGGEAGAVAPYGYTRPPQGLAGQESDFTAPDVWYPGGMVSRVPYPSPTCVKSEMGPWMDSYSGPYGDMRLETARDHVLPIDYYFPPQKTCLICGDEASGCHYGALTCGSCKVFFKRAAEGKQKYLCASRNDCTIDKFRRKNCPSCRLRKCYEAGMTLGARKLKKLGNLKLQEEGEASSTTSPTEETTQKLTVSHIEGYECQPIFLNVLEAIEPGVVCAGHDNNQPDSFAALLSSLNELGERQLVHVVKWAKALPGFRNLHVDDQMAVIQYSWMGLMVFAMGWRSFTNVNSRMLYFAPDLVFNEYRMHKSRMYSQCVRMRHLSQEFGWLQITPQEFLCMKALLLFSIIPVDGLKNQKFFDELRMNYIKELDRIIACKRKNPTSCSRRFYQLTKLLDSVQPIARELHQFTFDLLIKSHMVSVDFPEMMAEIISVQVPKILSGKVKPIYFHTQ
# How it was run: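 Here, 15-concentration compound series were pin-transferred onto MDA-kb2 MMTV-luciferase cells already dosed with nilutamide (3.0uM final). After 16hr at 37C, ONE-Glo was added and luminescence read 30min later at room temperature.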
# [14] = target: Thyrotropin receptor (Homo sapiens) (UniProt P16473); assay: qHTS assay to identify small molecule antagonists of the thyroid stimulating hormone receptor (TSHR) signaling pathway (AID 1259385); also: nearly all actives have a fitted effect of over 20% in size; also: potency is read from the fitted curve at half-maximal effect
# Thyrotropin receptor (Homo sapiens), sequence (P16473 whole entry, looked up): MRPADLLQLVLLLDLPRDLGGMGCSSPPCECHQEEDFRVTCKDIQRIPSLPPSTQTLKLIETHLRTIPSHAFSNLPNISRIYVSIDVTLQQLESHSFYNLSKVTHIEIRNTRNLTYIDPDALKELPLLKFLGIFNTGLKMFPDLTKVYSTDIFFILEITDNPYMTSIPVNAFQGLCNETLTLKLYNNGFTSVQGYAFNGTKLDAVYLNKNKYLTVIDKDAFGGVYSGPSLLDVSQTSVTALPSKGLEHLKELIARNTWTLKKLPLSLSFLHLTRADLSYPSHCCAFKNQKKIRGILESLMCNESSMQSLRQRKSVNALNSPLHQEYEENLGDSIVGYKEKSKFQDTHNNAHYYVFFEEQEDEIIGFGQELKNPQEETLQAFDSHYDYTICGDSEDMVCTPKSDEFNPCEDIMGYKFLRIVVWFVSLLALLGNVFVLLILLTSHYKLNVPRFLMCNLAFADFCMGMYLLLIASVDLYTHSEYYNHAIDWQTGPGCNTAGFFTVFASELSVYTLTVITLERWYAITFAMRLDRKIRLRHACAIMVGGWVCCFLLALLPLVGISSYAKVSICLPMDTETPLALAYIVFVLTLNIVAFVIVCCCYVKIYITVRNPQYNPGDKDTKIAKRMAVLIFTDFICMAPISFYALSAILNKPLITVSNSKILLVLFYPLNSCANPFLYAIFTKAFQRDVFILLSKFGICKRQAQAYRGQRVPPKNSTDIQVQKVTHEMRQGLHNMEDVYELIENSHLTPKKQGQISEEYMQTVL
# How it was run: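 Antagonist mode: compound-treated TSHR-expressing HEK293 cells were stimulated with 1.5 ng/mL TSH (final) in presence of Ro20-1724 for 30 min at RT. HTRF cAMP detection after 1 h; each compound tested at 15 concentrations, triplicate.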
# [15] = target: Progesterone receptor (Homo sapiens) (UniProt P06401); assay: qHTS assay to identify small molecule antagonists of the progesterone receptor (PR) signaling pathway (AID 1346795; active = well fitted inhibition curve with a large enough effect in the signal ratio in the repeat runs, not every such curve was filed as active; the % refers to the signal ratio; also: potency is read from the fitted curve at half-maximal effect)
# How it was run: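 After 6 hr plating at 37C in 2% stripped-serum medium, PR-UAS-bla HEK293T cells got compounds, then 1 nM R5020. Sixteen hours later, LiveBLAzer substrate was applied for 2 hr at room temperature and fluorescence was recorded.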
# [16] = qHTS assay to identify small molecule agonists of the TGF-beta/Smad signaling pathway (AID 1346859; active = well fitted activation curve with a large enough effect in the signal ratio in the repeat runs, not every such curve was filed as active; the % refers to the signal ratio; also: series mostly up to about 77 µM)
# How it was run: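 Dual-wavelength fluorescence (460/530 nm emission) quantified beta-lactamase expression under the Smad binding element in HEK 293T cells following 5 hr compound treatment at 37 C.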
# [17] = qHTS assay to identify small molecule agonists of the androgen receptor (AR) signaling pathway in the presence of an antagonist - cell viability counter screen (AID 1259379; active = well fitted curve in the direction sought with a large enough effect in the repeat runs; an effect the other way counts as inactive or inconclusive;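 also: MDA-kb2 human breast cancer cells carrying an MMTV luciferase reporter; series mostly up to about 92 µM; nearly all actives have a fitted effect of over 25% in size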)
# How it was run: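 In MDA-kb2 cells (human breast carcinoma, MMTV-luciferase), compounds at 15 concentrations plus 3.0uM nilutamide; 16 hr, 37C, 0% CO2; CellTiter-Fluor fluorescence read for viability.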
# [18] = qHTS assay to identify small molecule agonists of the progesterone receptor (PR) signaling pathway - cell viability counter screen (AID 1346799); also: nearly all actives have a fitted effect of over 45% in size; also: potency is read from the fitted curve at half-maximal effect
# How it was run: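 Viability was scored by ATP luminescence (CellTiter-Glo, 30 min, room temperature) in the same wells used for the reporter readout, after 16 hr compound exposure of PR-UAS-bla HEK293T cells.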
Compound,Potency [1],Potency [2],Potency [3],Potency [4],Potency [5],Potency [6],Potency [7],Potency [8],Potency [9],Potency [10],Potency [11],Potency [12],Potency [13],Potency [14],Potency [15],outcome [16],Potency [17],Potency [18]
O=S1(=O)OCC2C(CO1)C1(Cl)C(Cl)=C(Cl)C2(Cl)C1(Cl)Cl (configuration not stated),inactive,inactive,inactive,inactive,inactive,inactive,inactive,inactive,inactive,inactive,inactive,,,,,,,
CCNS(=O)(=O)C(F)(F)C(F)(F)C(F)(F)C(F)(F)C(F)(F)C(F)(F)C(F)(F)C(F)(F)F,32900 nM (active),inactive,,inactive,inactive,inactive,,inactive,inactive,inactive,inactive,23300 nM (active),inactive,inactive,65700 nM (active),inactive,,
COP(=O)(OC)O/C(=C\Cl)c1cc(Cl)c(Cl)cc1Cl,inactive,inactive,inactive,inactive,,inactive,inactive,inactive,inactive,inactive,inactive,,inactive,,6860 nM (active),inactive,,
[C-]1=CC=CC1.[Cl][Zr+2][Cl].c1cc[cH-]c1,inactive,inactive,,,inactive,,inactive,inactive,,,,inactive,,,inactive,inactive,,
COP(=S)(OC)Oc1nc(Cl)c(Cl)cc1Cl,inactive,,inactive,inactive,inactive,,,inactive,inactive,,inactive,,,inactive,,inactive,inactive,
CC1CCCC1,inactive,inactive,,inactive,inactive,53600 nM (active),,inactive,inactive,,inactive,inactive,,inactive,inactive,,,inactive
[F][Sn]([c]1ccccc1)([c]1ccccc1)[c]1ccccc1,48.6 nM (active),1220 nM (active),inactive,inactive,,,1370 nM (active),1380 nM (active),1230 nM (active),3380 nM (active),4360 nM (active),1220 nM (active),,15400 nM (active),,,,1540 nM (active)
C=C(C)C(=O)[O][Sn]([CH2]CCC)([CH2]CCC)[CH2]CCC,217 nM (active),1540 nM (active),inactive,inactive,,,3440 nM (active),1380 nM (active),1100 nM (active),2690 nM (active),11000 nM (active),1370 nM (active),,12200 nM (active),1090 nM (active),,,
CC[N+]1(CC)CCC(OC(=O)C(O)(c2ccccc2)c2ccccc2)C1 (configuration not stated),inactive,inactive,inactive,inactive,inactive,inactive,inactive,inactive,inactive,inactive,inactive,inactive,,inactive,inactive,inactive,,
